Measured values published in the supplement of paper PMC8728848.
The full list was thinned out, with the strongest signals kept by preference.

Assays:
Assay in all cases: glycan array binding signal (z-score within array); higher = stronger binding
Details in all cases: glycan notation: IUPAC condensed, linker removed; mutation: R144S
[1] = biological target: Fuc(a1-2)Gal(b1-3)GlcNAc(b1-3)[Fuc(a1-3)[Gal(b1-4)]GlcNAc(b1-6)]Gal(b1-4)Glc
Outline: (§1)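 Negative Z-scores can be read as non-binding. The Z-score is calculated within each array and then averaged across arrays of one protein sequence at different concentrations or buffers and across linkers. Arrays, 3228 in all, were curated from the Consortium for Functional Glycomics database and kept only where the protein sequence was available.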

Fuc(a1-2)Gal(b1-4)Glc6S = biological target: Fuc(a1-2)Gal(b1-4)Glc6S
Outline: as §1

[2] = biological target: Fuc(a1-2)Gal(b1-4)GlcNAc6S
Outline: as §1

[3] = biological target: Fuc(a1-2)Gal(b1-4)[Fuc(a1-3)]GlcNAc(b1-3)Gal(b1-4)[Fuc(a1-3)]GlcNAc
Outline: as §1

[4] = biological target: Fuc(a1-2)[Gal(a1-3)]Gal(b1-3)GlcNAc(b1-2)Man(a1-3)[Fuc(a1-2)[Gal(a1-3)]Gal(b1-3)GlcNAc(b1-2)Man(a1-6)]Man(b1-4)GlcNAc(b1-4)GlcNAc
Outline: as §1

[5] = biological target: Fuc(a1-2)[Gal(a1-3)]Gal(b1-4)GlcNAc(b1-2)Man(a1-3)[Fuc(a1-2)[Gal(a1-3)]Gal(b1-4)GlcNAc(b1-2)Man(a1-6)]Man(b1-4)GlcNAc(b1-4)GlcNAc
Outline: as §1

[6] = biological target: Fuc(a1-2)[GalNAc(a1-3)]Gal(b1-3)GlcNAc(b1-2)Man(a1-3)[Fuc(a1-2)[GalNAc(a1-3)]Gal(b1-3)GlcNAc(b1-2)Man(a1-6)]Man(b1-4)GlcNAc(b1-4)GlcNAc
Outline: as §1

[7] = biological target: Fuc(a1-2)[GalNAc(a1-3)]Gal(b1-4)GlcNAc(b1-2)Man(a1-3)[Fuc(a1-2)[GalNAc(a1-3)]Gal(b1-4)GlcNAc(b1-2)Man(a1-6)]Man(b1-4)GlcNAc(b1-4)GlcNAc
Outline: as §1

[8] = biological target: Fuc(a1-2)[GalNAc(a1-3)]Gal(b1-4)GlcNAc(b1-3)Gal(b1-4)GlcNAc(b1-3)Gal(b1-4)GlcNAc
Outline: as §1

[9] = biological target: Fuc(a1-2)[GalNAc(a1-3)]Gal(b1-4)[Fuc(a1-3)]GlcNAc
Outline: as §1

[10] = biological target: Fuc(a1-3)[Gal3S(b1-4)]GlcNAc
Outline: as §1

[11] = biological target: Gal(a1-4)Gal(b1-3)GlcNAc(b1-2)Man(a1-3)[Gal(a1-4)Gal(b1-3)GlcNAc(b1-2)Man(a1-6)]Man(b1-4)GlcNAc(b1-4)GlcNAc
Outline: as §1

Gal(a1-4)Gal(b1-4)Glc = biological target: Gal(a1-4)Gal(b1-4)Glc
Outline: as §1

[12] = biological target: Gal(b1-3)GalNAc(a1-3)[Fuc(a1-2)]Gal(b1-4)GlcNAc
Outline: as §1

[13] = biological target: Gal(b1-3)GlcNAc(b1-3)Gal(b1-4)GlcNAc(b1-6)[Gal(b1-3)GlcNAc(b1-3)]Gal(b1-4)Glc
Outline: as §1

[14] = biological target: Gal(b1-3)[Fuc(a1-4)]GlcNAc(b1-3)Gal(b1-4)[Fuc(a1-3)]GlcNAc
Outline: as §1

[15] = biological target: Gal(b1-3)[Neu5Ac(a2-6)]GalNAc
Outline: as §1

[16] = biological target: Gal(b1-4)GalNAc(a1-3)[Fuc(a1-2)]Gal(b1-4)GlcNAc
Outline: as §1

[17] = biological target: Gal(b1-4)GlcNAc(b1-3)[Gal(b1-4)GlcNAc(b1-6)]Gal(b1-4)GlcNAc
Outline: as §1

Gal3S(b1-4)GlcNAc6S = biological target: Gal3S(b1-4)GlcNAc6S
Outline: as §1

GalNAc(a1-3)Gal = biological target: GalNAc(a1-3)Gal
Outline: as §1

[18] = biological target: GalNAc(b1-3)Gal(a1-4)Gal(b1-4)GlcNAc(b1-3)Gal(b1-4)Glc
Outline: as §1

GalNAc(b1-3)GalNAc = biological target: GalNAc(b1-3)GalNAc
Outline: as §1

[19] = biological target: GlcNAc(a1-4)Gal(b1-4)GlcNAc(b1-3)Gal(b1-4)Glc
Outline: as §1

[20] = biological target: GlcNAc(b1-2)[GlcNAc(b1-4)]Man(a1-3)[GlcNAc(b1-2)Man(a1-6)]Man(b1-4)GlcNAc(b1-4)GlcNAc
Outline: as §1

[21] = biological target: GlcNAc(b1-3)Gal(b1-3)GalNAc
Outline: as §1

GlcNAc(b1-3)Gal(b1-4)Glc = biological target: GlcNAc(b1-3)Gal(b1-4)Glc
Outline: as §1

[22] = biological target: GlcNAc(b1-3)Gal(b1-4)GlcNAc
Outline: as §1

Man(a1-3)[Man(a1-6)]Man = biological target: Man(a1-3)[Man(a1-6)]Man
Outline: as §1

[23] = biological target: Neu5Ac(a2-3)Gal(b1-4)GlcNAc6S
Outline: as §1

[24] = biological target: Neu5Ac(a2-3)Gal(b1-4)[Fuc(a1-3)]GlcNAc(b1-6)[Neu5Ac(a2-3)Gal(b1-3)]GalNAc
Outline: as §1

[25] = biological target: Neu5Ac(a2-3)GalNAc(b1-4)GlcNAc
Outline: as §1

Neu5Ac(a2-6)GalNAc = biological target: Neu5Ac(a2-6)GalNAc
Outline: as §1

[26] = biological target: Neu5Gc(a2-3)Gal(b1-3)GlcNAc
Outline: as §1

[27] = biological target: Neu5Gc(b2-6)Gal(b1-4)GlcNAc
Outline: as §1

B1: Gal 3 (Homo sapiens), P17931 (protein)
chain: MADNFSLHDALSGSGNPNPQGWPGAWGNQPAGAGGYPGASYPGAYPGQAPPGAYPGQAPPGAYHGAPGAYPGAPAPGVYPGPPSGPGAYPSSGQPSAPGAYPATGPYGAPAGPLIVPYNLPLPGGVVPRMLITILGTVKPNANSILDFQRGNDVAFHFNPRFNENNRRVIVCNTKLDNNWGREERQSVFPFESGKPFKIQVLVEPDHFKVAVNDAHLLQYNHRVKKLNEISKLGISGDIDLTSASYTMI
[1]
  glycan array binding signal (z-score): 0.343
Fuc(a1-2)Gal(b1-4)Glc6S
  glycan array binding signal (z-score): -0.313
[2]
  glycan array binding signal (z-score): 0.788
[3]
  glycan array binding signal (z-score): -0.357
[4]
  glycan array binding signal (z-score): 4.81
[5]
  glycan array binding signal (z-score): 5.46
[6]
  glycan array binding signal (z-score): 6.11
[7]
  glycan array binding signal (z-score): 5.95
[8]
  glycan array binding signal (z-score): 4.99
[9]
  glycan array binding signal (z-score): -0.356
[10]
  glycan array binding signal (z-score): -0.359
[11]
  glycan array binding signal (z-score): -0.361
Gal(a1-4)Gal(b1-4)Glc
  glycan array binding signal (z-score): -0.359
[12]
  glycan array binding signal (z-score): 4.94
[13]
  glycan array binding signal (z-score): 0.34
[14]
  glycan array binding signal (z-score): -0.357
[15]
  glycan array binding signal (z-score): -0.352
[16]
  glycan array binding signal (z-score): 5.09
[17]
  glycan array binding signal (z-score): 1.2
Gal3S(b1-4)GlcNAc6S
  glycan array binding signal (z-score): -0.288
GalNAc(a1-3)Gal
  glycan array binding signal (z-score): -0.354
[18]
  glycan array binding signal (z-score): 0.182
GalNAc(b1-3)GalNAc
  glycan array binding signal (z-score): -0.354
[19]
  glycan array binding signal (z-score): -0.356
[20]
  glycan array binding signal (z-score): -0.341
[21]
  glycan array binding signal (z-score): -0.356
GlcNAc(b1-3)Gal(b1-4)Glc
  glycan array binding signal (z-score): -0.36
[22]
  glycan array binding signal (z-score): -0.358
Man(a1-3)[Man(a1-6)]Man
  glycan array binding signal (z-score): -0.354
[23]
  glycan array binding signal (z-score): -0.365
[24]
  glycan array binding signal (z-score): -0.352
[25]
  glycan array binding signal (z-score): -0.363
Neu5Ac(a2-6)GalNAc
  glycan array binding signal (z-score): -0.364
[26]
  glycan array binding signal (z-score): -0.363
[27]
  glycan array binding signal (z-score): -0.358
